PubChem BioAssay AID686971 (National Center for Advancing Translational Sciences (NCATS), 2013)
Among all 360,000 compounds or so, about 7,500 (2.1%) were called active. Another 8% or so got no clear call; they are omitted. The sample holds actives, similar compounds and a random draw of the others, so the mix is not that of the screen. A number with no mark means an inactive call. Calls follow the shape of the dose curve; as a rule, active = well fitted cell-killing curve with a large enough effect; inconclusive = small, poorly fitted or top-dose-only effect, or effect the other way, or another doubt; inactive = no such curve, though single readings can be large or run the other way.

Experiment: qHTS for induction of synthetic lethality in tumor cells producing 2HG: qHTS for the HT-1080-IDH1KD cell line;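 as to activity, negative = toxicity: 0% = DMSO wells and -100% = cell-free medium wells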
Conditions: HT-1080 IDH1 knockdown viability, ATP luminescence, 48 h; series mostly up to 46.1 µM; activity, negative = toxicity: at the top concentration
Procedure, shortened: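 HT-1080-IDH1KD cells (IDH1 knocked down), 750/well in RPMI with 5% FBS, treated with compound 48 h at 37 degrees C. Viability by CellTiter-Glo luminescence, normalised to DMSO and no-cell wells; concentration-response curves classed.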
Potency is read from the fitted curve at half-maximal effect.

SMILES | activity, negative = toxicity [%] | Potency
COc1ccc2oc(=O)cc(-c3cc4ccccc4o3)c2c1 | -3.77 | –
COc1ccc(S(=O)(=O)N2CCCCC2c2cc(C(=O)NCc3ccc(F)cc3)no2)cc1 (configuration not stated) | -12.8 | –
COc1ccc(-c2nc(-c3ccccc3)no2)c(OC)c1 | – | 14.1 µM (active)
COc1ccccc1NC(=O)C1=C(C)Nc2nc3ccccc3n2C1c1cccs1 (configuration not stated) | – | 5.17 µM (active)
COc1ccc(/C=C/c2noc(-c3ccccc3OC(C)=O)n2)cc1 | 10.9 | –
O=C1COc2ccc(S(=O)(=O)Nc3ccc(OC(F)(F)F)cc3)cc2N1 | -1.36 | –
CCCCN1C(=O)C(CC(=O)NC(c2ccccc2)c2ccccc2)CC(C(=O)N2CCOCC2)=C1C (configuration not stated) | 0.317 | –
CC1C(=O)Nc2ccccc2N1C(=O)c1c(F)cccc1F (configuration not stated) | -5.49 | –
CC1=C(C(=O)N2CCOCC2)CC(CC(=O)NCc2cccs2)C(=O)N1CCCN1CCCC1=O (configuration not stated) | 14.2 | –
C[C@@H]1CN([C@H](C)CO)C(=O)c2cc(-c3ccc(F)cc3)cnc2O[C@H]1CN(C)C(=O)c1ccc(F)cc1 | -3.85 | –
COCCCn1c(C(=O)NC2CCCCC2)cc2c(=O)n3cccc(C)c3nc21 | 15.5 | –
Cc1ccc2nc(/C(C#N)=C\c3ccc(OC(=O)c4cccs4)cc3)[nH]c2c1 | – | 7.94 µM (active)
C[C@H](CO)N1C[C@H](C)[C@@H](CN(C)S(=O)(=O)c2ccc(F)cc2)OCc2cnnn2CCCC1=O | 0.103 | –
Cn1cc(C(=O)c2ccc(Cl)cc2Cl)cc1C(=O)NN | -23 | –
CC1=CC(C)(C)NC(=S)N1c1ccccc1 | – | 11.2 µM (active)
O=C(COc1ccc(S(=O)(=O)Nc2cccc(C(F)(F)F)c2)cc1)N1CCOCC1 | -12.4 | –
O=C(CCc1ccccc1)NNc1ccc(F)cc1 | – | 2.31 µM (active)
Cc1onc(-c2c(Cl)cccc2Cl)c1C(=O)c1c[nH]c(C(=O)NC2CC2)c1 | -15.5 | –
O=C1CCC(=O)N1CCC(=O)N(C(=O)NC1CCCCC1)C1CCCCC1 | -1.14 | –
CC(=O)Nc1c(-c2ccc(C)cc2)nc2ccc(Cl)cn12 | 10.7 | –
C[C@H]1CN([C@@H](C)CO)C(=O)CCCn2cc(nn2)CO[C@@H]1CN(C)S(=O)(=O)c1cccs1 | 13.1 | –
CC1=C(C(=O)N2CCOCC2)CC(CC(=O)NCC2CCCCC2)C(=O)N1Cc1ccc(F)cc1 (configuration not stated) | -8.15 | –
Oc1ccc(-c2nnc(Nc3ccccc3)c3ccccc23)cc1 | 1.46 | –
O=C1CCC(C(=O)OCC(=O)Nc2ccc(OC(F)F)cc2)=NN1 | 2.51 | –
Cc1ccc(NC(=O)c2ccco2)cc1 | 10.6 | –
C[C@H]1Cn2cnc(C(=O)N[C@@H](Cc3c[nH]c4ccccc34)C(=O)OC(C)(C)C)c2C(=O)N1 | 12.4 | –

SMILES | activity, negative = toxicity [%] | Potency
CCN(CC)C(=O)C1CCCN(Cc2cccc(Cl)c2)C1 (configuration not stated) | 12.2 | –
Cn1c(NC(=O)c2ccccc2)nc2ccccc21 | -20 | –
O=C(NCCC1CCCCN1S(=O)(=O)c1cccs1)C(=O)Nc1ccc(F)cc1F (configuration not stated) | – | 14.6 µM (active)
O=[N+]([O-])c1ccc(C(S(=O)(=O)Cc2ccccc2)S(=O)(=O)Cc2ccccc2)cc1 | 15.6 | –
COc1ccc(COC[C@H](CC(C)C)N2CCN(C(=O)c3cccc(C(F)(F)F)c3)CCC2=O)cc1 | -17.8 | –
CN(C)CCNC(=O)c1cccc(-c2cnc3c(NC=O)cc(-c4cccc(C(F)(F)F)c4)cn23)c1 | – | 18.4 µM (active)
O=C(COC(=O)COc1cc(Cl)c(Cl)cc1Cl)NC1CC1 | 0.578 | –
Cc1ccc(S(=O)(=O)Nc2nc(C)cc(-n3nc(C)cc3C)n2)cc1 | – | 15.8 µM (active)
CC1(C)N=C(N)NC(Nc2ccc(Cl)cc2)=N1 | 1.16 | –
CC1(c2cccc(N)c2)OCCO1 | -10.9 | –
COc1ccc([C@H]2N[C@]3(CCCN(CC4CCCCC4)C3=O)[C@H]3C(=O)N(C)C(=O)[C@@H]23)cc1 | 12 | –
CCc1nc2c(OCc3ccc(F)c(F)c3)cccn2c1N(C)C(=O)c1ccco1 | 0.0356 | –
COc1ccc(C2=NN(c3ccccc3)C(c3cccs3)C2)cc1 (configuration not stated) | -0.443 | –
CCNC(=O)C1(C)CCN(C(=O)c2ccccc2)C1 (configuration not stated) | 4.67 | –
O=C(CSc1ccccc1)Nc1ccc(C(=O)Nc2cccc(O)c2)cc1 | -1.42 | –
CC1(C(=O)NS(=O)(=O)C2CC2)CCCN(C(=O)CSc2ccccc2)C1 (configuration not stated) | 7.52 | –
CCCCc1c(-c2ccc(Br)cc2)ncn1CCc1ccccc1OC | – | 7.31 µM (active)
Oc1c(C(c2ccccn2)N2CCOCC2)ccc2cccnc12 (configuration not stated) | – | 0.251 µM (active)
O=C(OCC(=O)N1CCCCCC1)c1cccc(Cl)c1Cl | 16.8 | –
CCOc1cc(C=NNC(=O)CCCC(=O)NN=Cc2ccc(O)c(OCC)c2)ccc1O | 12.7 | –
CC(=O)Nc1ccc(C=CC(=O)c2ccc([N+](=O)[O-])cc2)cc1 | 6.51 | –
CCOc1c(OC)cc(C2C(C#N)=C(N)Oc3n[nH]c(-c4ccncc4)c32)cc1OC (configuration not stated) | 16.6 | –
COc1ccc(CC(=O)NC2CCSc3ccccc32)cc1OC (configuration not stated) | -1.88 | –
CN(CCO)C(=O)c1nc[nH]c1C(=O)N(C)Cc1ccccc1 | 0.785 | –
O=S1(=O)C[C@@H](N2CCN(CCO)CC2)[C@H](COCc2ccccc2)N1 | -5.58 | –
O=C1C=C(c2ccc(Cl)cc2)C(=O)N1Nc1ccccc1 | – | 18.4 µM (active)

SMILES | activity, negative = toxicity [%] | Potency
O=C1C(Sc2cccc(F)c2)=C[C@@]2(O)CC[C@@H](O)[C@]1(Sc1cccc(F)c1)[C@H]2O | -28.1 | –
CCOC(=O)C1=CCC2C(=O)N(Cc3ccccc3)C(=O)C12 (configuration not stated) | 16.5 | –
CC(C)(C)NC(=O)NC(=O)COC(=O)Cc1ccc(Cl)cc1Cl | -14.2 | –
FC(F)(F)c1cccc(-c2nc3ccccc3n2C(c2ccccc2)c2nc3ccccc3[nH]2)c1 (configuration not stated) | -15.5 | –
CCCCC(O)C1=C[N+](=O)CC=C1 (configuration not stated) | 2.6 | –
Cc1cc(OCC(=O)Nc2nccs2)c2c(C)c(C)c(=O)oc2c1 | 1.11 | –
Cc1ccc(-c2nc3ccc(Br)cn3c2Cc2ccccc2C(F)(F)F)cc1 | -27.3 | –
CCC(C(=O)OCC(=O)Nc1c(Cl)cc(Cl)cc1Cl)c1ccccc1 (configuration not stated) | -0.177 | –
CCN(C(=O)Nc1cccc2ccccc12)c1ccccc1 | -4.17 | –
COc1ccc(N2c3ccccc3CN(Cc3ccccc3)[C@@H](C)[C@H]2Cc2ccc(-c3ccccc3)cc2)cc1 | 4.14 | –
O=C(Nc1ccc(F)cc1)c1ccc(S(=O)(=O)NCc2cccnc2)cc1 | -20.1 | –
Cc1noc(C)c1NC(=O)N(C)C[C@@H]1Oc2cc(Br)ccc2S(=O)(=O)N([C@@H](C)CO)C[C@H]1C | 0.461 | –
O=C(NCCc1ccccc1)C1CCN(S(=O)(=O)c2ccc(Br)s2)CC1 | -5.3 | –
COc1ccc(C(=NN)c2ccc(OC)cc2)cc1 | 18.4 | –
C=CCSc1nc2c(c(=O)[nH]c(=O)n2C)n1Cc1ccccc1 | 0.829 | –
COc1ccc(-c2[nH][nH]c(=O)c2NC(=O)c2ccc([N+](=O)[O-])cc2)cc1 | 13.7 | –
Cc1[nH]c2ccccc2c1C(=O)C(=O)NCc1nnnn1-c1cccc(F)c1 | 0.987 | –
CCCCCCN1C[C@@H](O)[C@H](n2cc(COC(=O)c3ccccc3)nn2)C[C@@H]1c1ccc(Cl)cc1 | -0.87 | –
Nc1nc2c(ncn2[C@@H]2O[C@H](CNS(=O)(=O)N3CCc4ccccc4C3)[C@@H](O)[C@H]2O)c(=O)[nH]1 | 25.9 | –
CC(C)(C)c1ccc(S(=O)(=O)NC(=O)C2(C)CCN2C(=O)CC2CC2)cc1 (configuration not stated) | 15.3 | –
COc1cccc(/C=N/Nc2ncc(C(F)(F)F)cc2Cl)c1O | – | 9.2 µM (active)
Cc1nc2ccccn2c(=O)c1NC(=O)c1ccc(Br)o1 | 8.09 | –
Cc1[nH]c2ccccc2c1C(=O)COC(=O)c1c(-c2ccccc2)noc1C | – | 23.1 µM (active)
CC(=O)NC(c1cccc(F)c1)c1nc(-c2cccc(F)c2)cs1 (configuration not stated) | 0.603 | –
CCC(C)CN1C(=O)CSCC1(C)C(=O)NCc1ccccc1 (configuration not stated) | 24.8 | –
NNC(=O)c1nnn(-c2nonc2N)c1CN1CCCC1 | -3.44 | –

SMILES | activity, negative = toxicity [%] | Potency
CCOC(=O)c1c(NC(=O)COC(=O)c2ccc(S(=O)(=O)C(F)F)cc2)sc(C(=O)N(C)C)c1C | -3.1 | –
COc1ccc(-c2ccc3[nH]c4c(c3c2)CCN2C[C@H]3[C@H](C)ON(C)[C@H]3C[C@@H]42)cc1 | -27.7 | –
COc1ccc(-c2ccc(CN3C(C(C)C)C(=O)N(Cc4cn(CC5CCCCC5)nn4)CCS3(=O)=O)cc2)cn1 (configuration not stated) | -3.81 | –
Cc1c(CCO)c(=O)n(-c2ccccc2)n1S(=O)(=O)c1ccc(F)cc1 | -14.4 | –
Cc1cccc(-n2ncc(Cl)c(Cl)c2=O)c1 | – | 20.6 µM (active)
CCOC(=O)C1(C)CCCN(C(=O)c2ccc(F)c(Cl)c2)C1 (configuration not stated) | 1.41 | –
CN(C)CCNC(=O)Nc1cccc(Cl)c1Cl | -6.77 | –
O=S1(=O)CC(N2CCN(CCO)CC2)CN1Cc1cn(Cc2ccc(Cl)cc2)nn1 (configuration not stated) | 6.6 | –
O=C(CC(CC(=O)c1ccccc1)c1ccco1)c1ccccc1 | 0.921 | –
COc1cccc(NC(=O)C2(C)CCN2Cc2ccccc2Cl)c1 (configuration not stated) | 0 | –
Cc1cccc(-c2nc(Nc3ccc(O)cc3)c3ccccc3n2)c1 | – | 11.6 µM (active)
O=c1[nH]c2ccccc2n1C1CCN(CCOc2ccccc2)CC1 | -17.5 | –
COc1ccc(CNC(=O)CCn2cccc2)cc1 | 18 | –
COc1ccc(-c2cc(C(=O)N/N=C/c3cccnc3)c3ccccc3n2)c(OC)c1 | -17.1 | –
CC[C@]1(O)C[C@@H]2CN(CCc3c([nH]c4ccccc34)[C@@](C(=O)OC)(c3cc4c(cc3OC)N(C)[C@H]3[C@@](O)(C(=O)OC)[C@H](OC(C)=O)[C@]5(CC)C=CCN6CC[C@]43[C@@H]65)C2)C1 | – | 0.0366 µM (active)
N#Cc1cccc(NC(=O)COC(=O)c2ccccc2C(=O)c2ccc(Cl)c([N+](=O)[O-])c2)c1 | – | 5.17 µM (active)
Cc1cc(NC(=O)CCC(=O)N(c2ccccc2)C(C(=O)NC2CCCC2)c2ccncc2)no1 (configuration not stated) | 18.2 | –
Cc1cc(Br)cn2c(Cc3ccccc3C(F)(F)F)c(C3CCCCC3)nc12 | -2.39 | –
O=C(Nc1ccc2c(c1)OCCO2)C(C1CC1)N1CCC(Cc2ccccc2)CC1 (configuration not stated) | -22 | –
COc1cc(OC)cc(C(=O)N[C@H](C(=O)Nc2nc3ccccc3[nH]2)C(C)C)c1 | – | 1.3 µM (active)
COc1ccc(CCNC(=O)c2cnc(Cl)c(Cl)c2)cc1 | 3 | –
Cn1c(CCN2CCN(c3ccccn3)CC2)nc2cc(NS(=O)(=O)c3ccc(F)cc3)ccc21 | -25.1 | –
CC1=CC(C)(C)NC(=S)N1NC(=O)c1ccccc1Cl | 6 | –
CCCCN(C=O)c1c(CC)nc2c(OCc3ccccc3C(=O)OC)cccn12 | -11.3 | –
